Assay outcomes from PubChem.
Pf Dd2 growth – qHTS Primary assay for Inhibitors of Plasmodium falciparum Dd2 growth in vitro | P. falciparum Dd2 growth, SYBR Green, 72 h | Potency, µM (highest dose often 28.9 µM), for the others: top-dose activity, negative = inhibition, usual class: inhibitors | 120,000 tested, 4.3% active | AID 1347417, 2020; active = well fitted inhibition curve with a large enough effect;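 note: plate controls were DMSO vehicle for no effect and reference drug for full effect; nearly all actives have a fitted effect of over 65% in size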
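Readout: SYBR Green fluorescence, 485 nm excitation, 535 nm emission, after ~16 h lysis at 37C. Before that, Dd2-infected red cells (2.5% hematocrit) grew 72 h with compound, 29 uM top final concentration.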
Starred values were filed as active, the others as inactive; i = inactive; [ ] = remark or other dose. Shown is part of a subset that was picked to be rich in hits. Potency is the fitted concentration of half-maximal effect.

SMILES	Pf Dd2 growth
Cc1cccc(C(=O)N2CCCCCCNC(=O)[C@@H]3C[C@@H](c4nc(C(C)C)no4)C[C@@H]32)c1	-6%
CC(Oc1ccccc1)C(=O)N1CCC(n2cc(-c3nc(C(C)C)no3)nn2)CC1 (stereo unspecified)	-21%
CCn1cc(-c2ccc(OC)cc2)cc1C(=O)O	i
Cc1ccccc1Cn1nnc2c(=O)[nH]c(C3CCCN(C(=O)c4ccc(C(C)(C)C)cc4)C3)nc21 (stereo unspecified)	8.9µM*
COc1ccc(-c2ccc3nc(-c4ccccc4)oc3c2)c(OC)c1OC	i
CSc1ccc(/C=C/c2nc3ccccc3n2S(=O)(=O)c2ccc(F)c(C)c2)cc1	i
CCOc1ccc(C2c3c(-c4cc(C)ccc4O)n[nH]c3C(=O)N2Cc2cccnc2)cc1OCC (stereo unspecified)	11µM*
CN(C)CCN(C)CC[C@H]1CN(C(=O)c2ccc(F)cc2)CC[C@H]1CC(=O)O	-11%[44.1 µM]
Clc1ccc(CNC[C@H]2Cn3c(-c4ccccc4)cnc3CO2)cc1	-12%[44.1 µM]
Cc1cccc(N2CCN(C(=O)C3CCCN(S(=O)(=O)c4ccc5c(c4)oc(=O)n5C)C3)CC2)c1C (stereo unspecified)	11µM*
COc1cccc(CC(=O)N2CCC(n3cc(-c4nc(-c5ccccc5)no4)nn3)CC2)c1	165%
O=C(c1ccc2c(c1)N(Cc1ccc(Cl)cc1)C(=O)c1ccccc1S2(=O)=O)N1CCC(Cc2ccccc2)CC1	-6%
Cn1ncc(N2CCC(C(=O)N3CCc4ccccc4C3)C2)cc1=O (stereo unspecified)	8%
Cc1cccc(-c2nc3c4ccccc4nc(N4CCN(c5ccc(F)cc5)CC4)n3n2)c1	-3%
O=C(c1ccoc1)N1CC2CC(C1)[C@H]1CCCC(=O)N1C2 (stereo partly specified)	6%
O=C(NCc1ccc2c(c1)OCO2)c1nc(-c2cc(Cl)cc(Cl)c2)c2ccccn12	-26%
Cc1ccc(/C=C/C(=O)Nc2ccc3nc(N4CCC(C)CC4)cc(C)c3c2)cc1	-5%
COc1ccc(-c2nc(C(C)C)nc3c2CCN(C(=O)N(C)C)CC3)cc1	-23%
Cc1ccc(Nc2nc3c(S(=O)(=O)c4ccccc4)nnn3c3ccsc23)c(C)c1	18%
CCOc1ccc(C(=O)N2CC(c3nnc(-c4ccc(C)cc4)o3)C3(CCOCC3)C2)cc1 (stereo unspecified)	i
CC(=O)Nc1ccc(CNC2(Cc3cc(CN4CCOCC4)on3)COC2)cc1	3%[44.1 µM]
CC(Cc1cnccn1)Nc1ccc(-c2nc(-c3cccc(Cl)c3)no2)cn1 (stereo unspecified)	-3%
COc1ccccc1C(=O)N1CCc2nc(C(C)C)nc(-c3ccc(Cl)cc3)c2CC1	-28%
Cc1ccc(S(=O)(=O)C(CNC(=O)Cc2ccc(Cl)cc2)c2cccs2)cc1 (stereo unspecified)	2%
Cc1ccc(-c2nnc(Nc3cccc(O)c3)c3ccccc23)cc1S(=O)(=O)N1CCN(C)CC1	10µM*
Cc1ccc(N2CCN(S(=O)(=O)c3cc(Br)cc4c3N(C(=O)C3CC3)CC4)CC2C)cc1 (stereo unspecified)	i
CC1(C)C(=O)N(CC(=O)Nc2ccc(Cl)cc2)c2ccccc21	13%
COCCOC1CCOC2(CCN(C(=O)Cc3c(C)noc3C)CC2)C1 (stereo unspecified)	15%
c1coc(-c2ccnc3nc(C4CCC4)nn23)c1	-7%
